According to ChEMBL document CHEMBL3433997, “St. Jude Leishmania screening dataset” (2016):

Experiments:
Type in all cases: functional
[1] = molecular target: Solute carrier family 2, facilitated glucose transporter member 1 (Homo sapiens) (UniProt P11166); assay: ST_JUDE_LEISH: Cytotoxicity at 2uM final concentration against transgenic Leishmania Mexicana promastigotes LmGLUT1 that are glucose transport deficient and complemented with the human glucose transporter GLUT1. Activity is measured by DNA content using SYBR green in vitro
Solute carrier family 2, facilitated glucose transporter member 1 (Homo sapiens), sequence (P11166 whole entry): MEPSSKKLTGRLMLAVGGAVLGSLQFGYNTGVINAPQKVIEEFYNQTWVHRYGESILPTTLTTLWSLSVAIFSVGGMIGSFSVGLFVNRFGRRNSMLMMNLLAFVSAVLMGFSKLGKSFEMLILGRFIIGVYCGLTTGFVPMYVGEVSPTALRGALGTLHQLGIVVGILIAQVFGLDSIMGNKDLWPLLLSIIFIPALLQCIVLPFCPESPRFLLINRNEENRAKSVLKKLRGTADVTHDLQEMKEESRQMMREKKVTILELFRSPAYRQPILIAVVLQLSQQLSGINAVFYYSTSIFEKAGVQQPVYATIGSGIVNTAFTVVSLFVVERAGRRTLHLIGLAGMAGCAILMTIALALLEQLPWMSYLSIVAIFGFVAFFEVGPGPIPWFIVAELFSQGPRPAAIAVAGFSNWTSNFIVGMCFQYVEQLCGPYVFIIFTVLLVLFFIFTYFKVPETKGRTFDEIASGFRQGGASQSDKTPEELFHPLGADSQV

[2] = molecular target: Hexose transporter 1 (Plasmodium falciparum) (UniProt O97467); assay: ST_JUDE_LEISH: Cytotoxicity at 2uM final concentration against transgenic Leishmania Mexicana promastigotes LmPfHT that are glucose transport deficient and complemented with the Plasmodium falciparum hexose transporter. Activity is measured by DNA content using SYBR green in vitro
[3] = molecular target: Glucose transporter (Leishmania mexicana) (UniProt O61059); assay: ST_JUDE_LEISH: Cytotoxicity at 2uM final concentration against transgenic Leishmania Mexicana promastigotes LmGT2 that are glucose transport deficient and complemented with the L. Mexicana glucose transporter 2. Activity is measured by DNA content using SYBR green in vitro

Row | SMILES | inhibition [1] | inhibition [2] | inhibition [3]
1 | O=C(Nc1ccc(F)c(F)c1)c1ccc(CN2CCCN(Cc3cccc(F)c3)CC2)cc1 | 0.07% | -0.34% | 1.29%
2 | O=C(Nc1cccc(-c2cc3ccccc3[nH]2)c1)C1CCN(Cc2ccccc2O)CC1 | 10.3% | 9.31% | 8.56%
3 | Cc1cc(O)c(CN(C)Cc2ccc3c(c2)OCO3)cc1C(C)C | -0.84% | -1.41% | 0.04%
4 | CN(C)CCOc1cc(NC(=O)Nc2ccc(-c3ccncc3)c3ccccc23)ccc1I | 6.39% | 8.78% | 1.62%
5 | c1cn(CCCNc2ncc(-c3ccsc3)c(-c3nccs3)n2)cn1 | 11% | 10.1% | 9.4%
6 | CCC(C)OC(=O)C1=C(C)NC2=C(C(=O)CC(c3ccc(OC)c(OC)c3)C2)C1c1ccc(O)cc1 (centres undefined) | 3.25% | 1.77% | 1.8%
7 | N#Cc1ccccc1C1CCN(C2CCC(Nc3cc(-c4cccnc4)ccn3)CC2)CC1 (centres undefined) | 2.02% | 1.09% | 2.26%
8 | CC(=NNc1nc2ccccc2s1)c1ccccn1 | 7.41% | 17.9% | 3.21%
9 | O=C(C=Cc1ccc(Cl)c(Cl)c1)NCCCCCN1CCCC(CCCNS(=O)(=O)c2ccc(Br)cc2)C1 (centres undefined) | 5.1% | 3.96% | 2.95%
10 | CCCCCCCCn1c2c(c(=N)c3c1CCC3)CCC2 | 87.3% | 91.5% | 89.9%
11 | NCc1ccc(CNCc2ccc(-c3ccc(-c4nc5cc(C(F)(F)F)ccc5[nH]4)s3)cc2)cc1 | 0.59% | 1.45% | 0.6%
12 | CCN(CC)/C(=N/C(=N)Nc1ccc(Br)cc1)NCCCCCCN/C(=N\C(=N)Nc1ccc(Br)cc1)N(CC)CC | -1.08% | 0.19% | -0.11%
13 | Cc1cccc2nc(-c3cccc(-c4ccc(NC(=O)NC(C)C)cc4)c3)[nH]c12 | 0% | 2.42% | -0.9%
14 | Cc1nc2ccc(NC(=O)Nc3ccnc4ccc(C(F)(F)F)cc34)cc2o1 | 5.89% | 10.7% | 5.33%
15 | CN1CCN(c2nsc3ccc(-c4ccc(OCCN5CCCC5)cc4)cc23)CC1 | 13.2% | 11.4% | 9.39%
16 | O=c1[nH]nc(-c2ccc(N3CCCC3)c([N+](=O)[O-])c2)c2ccccc12 | 2.71% | 3.31% | 4.21%
17 | Oc1ccc(-c2nc3c(N4CCN(Cc5ccccc5)CC4)cccc3n2C2CCNCC2)cc1 | 3.29% | 7.64% | 2.62%
18 | COc1ccccc1CCNc1nc(C)cc(N[C@@H](CC(C)C)C(=O)NCc2cccc(F)c2)n1 | 9.56% | 8.52% | 8.86%
19 | C#CC[C@@H](NC(N)=O)C(=O)O | -0.51% | 1% | 0.41%
20 | CCCN(CCC)CCCNc1ccc(C(=O)Nc2ccc(OCC)cc2)cc1[N+](=O)[O-] | 32.8% | 19.4% | 5.32%
21 | CCCCCN1CCCN(Cc2cccc(NC(=O)c3cc4ccccc4s3)c2)CC1 | 1.99% | 1.5% | 3.66%
22 | CCCn1c(Sc2ccc(C#N)c([N+](=O)[O-])c2)nnc1-c1ccc(N(C)C)cc1 | 5.64% | 4.8% | 3.14%
23 | COc1cc2c(cc1C(F)(F)F)N(C(=O)Nc1cc(-c3ccncc3)cc(-c3cccnc3)c1)CC2 | 3.84% | -0.38% | -0.7%
24 | CCOC(=O)c1nc(-c2ccc(Cl)cc2)[nH]c1NC(=S)NCCCN1CCOCC1 | -0.48% | 1.52% | -2.41%
25 | Cc1nc(N)nc(N)c1OCCCOc1cccc(Cl)c1Cl | 65.6% | 65.8% | 56.7%

Row | SMILES | inhibition [1] | inhibition [2] | inhibition [3]
26 | CCOc1cc(OCC)c2ccccc2c1CNCCCCCCNCc1c(OCC)cc(OCC)c2ccccc12 | 83.2% | 50.7% | 56.7%
27 | COc1ccc(NC(=O)CCNc2ccnc(NCCc3ccc(F)cc3)n2)cc1 | 2.48% | 2.27% | 1.75%
28 | Cn1nccc1C(=O)NCCNCc1ccc(-c2ccc(-c3nc4cc(C(F)(F)F)ccc4[nH]3)cc2)cc1 | 6.01% | 0.59% | 4.43%
29 | CCCn1c(O)nnc1SCC(=O)Nc1cc(Cl)ccc1Cl | -1.37% | -0.49% | -0.21%
30 | O=C(/C=C/c1cccc(C(F)(F)F)c1)NCCCCCN1CCN(C(=O)Nc2ccc(Cl)c(Cl)c2)CC1 | 2.21% | 2.33% | 1.97%
31 | CN(CCO)Cc1cccc(-c2ccc(NC(=O)c3cccc(C#N)c3)cc2)c1 | 1.6% | 0.52% | -2.56%
32 | O=C(O)c1ccc(OCOCOc2ccc(C(=O)O)c(O)c2)cc1O | 5.67% | 5.54% | 3.43%
33 | Nc1ccnc(N2CCC(CCOc3ccnc4cc(Cl)ccc34)CC2)c1 | 11.9% | 22.8% | 6.6%
34 | N#CCCN1CCN(Cc2ccc(-c3cccc(-c4nc5cc(F)ccc5[nH]4)c3)cc2)CC1 | 2.61% | 2.18% | 3.17%
35 | O=C1CCCN1CCCNCc1ccc(-c2cccc(-c3nc4cc(C(F)(F)F)ccc4[nH]3)c2)cc1 | 1.71% | -0.32% | -0.5%
36 | CC(CN1CCN(CC(c2ccc(F)cc2)N2CCN(C)CC2)CC1)C(=O)c1ccc(O)cc1 (centres undefined) | 2.71% | 2.35% | 2.04%
37 | CCCCN(Cc1cnccc1-c1ccc(Br)cc1)c1ccc(C(O)(C(F)(F)F)C(F)(F)F)cc1 | 3.94% | 3.75% | 0%
38 | CN1CCCc2ccc(NC(=O)c3ccc(-c4cc(C(F)(F)F)nn4C)s3)cc2C1 | 2.28% | 1.85% | -2.38%
39 | CCCCCCN1CCCN(Cc2ccc(C(=O)Nc3ccc(CC)cc3)cc2)CC1 | 11.4% | 10.9% | 10.6%
40 | CN1CCN(CCCN(Cc2cccc(-c3cccc(CNCc4ccc5c(c4)OCO5)c3)c2)C(=O)CCC2CCCC2)CC1 | 16.7% | 12.2% | 10.4%
41 | Cc1cccc2nc(-c3ccc(-c4ccc(CNCCNC(=O)c5ccnn5C)cc4)cc3)[nH]c12 | -0.55% | 1.46% | -2.49%
42 | COc1cc2nc(NCCCOC(C)C)n3nc(-c4ccccc4)nc3c2cc1OC | 11.4% | 10.4% | 7.73%
43 | Cc1nnc2c(NC(=O)NC3CCCC3)cc3ccc(-c4cccc(CN(C)C)c4)cc3n12 | 2.19% | 2.6% | 0.64%
44 | OCC1CCN(Cc2ccc(-c3ccc(-c4nc5cc(C(F)(F)F)ccc5[nH]4)cc3)cc2)CC1 | 5.9% | 8.94% | 3.07%
45 | CCCCCn1c(Sc2ccc(C#N)c([N+](=O)[O-])c2)nnc1-c1ccc(Cl)cc1 | 4.31% | 4.27% | 0.12%
46 | COc1cc(-c2cc3cc(Cl)c(Cl)cc3[nH]2)ccc1C(=O)NC1CCN(Cc2ccccc2)CC1 | 4.58% | 2.67% | 3.54%
47 | O=C(NC1CCCCN(Cc2ccc3c(c2)OCCO3)C1)c1cc(-c2ccccc2F)cs1 (centres undefined) | 12.7% | 16.4% | 12.8%
48 | CC(C)N(CC(=O)c1ccc(O)c(C(=O)O)c1)Cc1ccccc1 | 3.53% | 3.51% | 1.67%
49 | Oc1ccc(CCNc2nc(NCc3ccc4cc(Cl)ccc4c3)nc(N3CCNCC3)n2)cc1 | -0.16% | 1.41% | 0.67%
50 | CN1CCCN(Cc2cccc(-c3ccc(NS(=O)(=O)c4cccc5cccnc45)cc3)c2)CC1 | 1.84% | 1.21% | -3.11%

Row | SMILES | inhibition [1] | inhibition [2] | inhibition [3]
51 | CC(=O)Nc1nc(C(=O)Nc2ccc(-c3ccc(-c4nc5ccccc5[nH]4)cc3)cc2)cs1 | 4.03% | 2.54% | 3.01%
52 | COc1cccc2c(NN=Cc3cccc(Cl)c3)cc(C)nc12 | -0.65% | 0.14% | 1.05%
53 | COCCN1CCC(CN(C)CC(C)(C)c2nc(-c3ccc(Cl)c(O)c3)c(-c3ccncc3)[nH]2)CC1 | 2.73% | 5.16% | 0.55%
54 | Cc1c[nH]c(CCNC(=O)c2cc(-c3ccc(Cl)cc3)cs2)n1 | 2.64% | 0.26% | 2.79%
55 | Cc1c(C(=O)N2CCc3cc4nccc(N5CCN6CCC[C@H]6C5)c4cc32)cnn1-c1ccc(C#N)cc1 | 3.57% | 3.55% | 2.9%
56 | Fc1ccc2[nH]c(-c3cccc(-c4cccc(CN5CCN(c6cnccn6)CC5)c4)c3)nc2c1 | 7.08% | 5.74% | 4.27%
57 | CCCCCCCC(=O)N[C@@H](Cc1ccccc1)C(=O)N[C@H](C(=O)O)C(C)C | 2.54% | 1.23% | 2.59%
58 | CCn1c(-c2nonc2N)nc2c(-c3cccc(NC(=O)Nc4ccccc4Cl)c3)ncc(OCCCN)c21 | -1.06% | -1.1% | -0.34%
59 | CC(C)(CNC(=O)/C=C/c1ccc(Cl)c(Cl)c1)CNc1cc(=O)c2ccccc2[nH]1 | -0.77% | 0.05% | -2.49%
60 | COc1cc(Nc2nccc(N3CCC(NC(=O)Nc4cccc(C(C)=O)c4)C3)n2)cc(OC)c1OC (centres undefined) | 2.52% | 2.96% | 3.92%
61 | CNc1c2c(nc3ccc(NC(=O)CCCCCCc4ccccc4)cc13)CCCC2 | 5.72% | 8.7% | 4.32%
62 | COc1cc(Nc2nccc(N3CCC(NC(=O)C(C)c4ccc(Cl)cc4)C3)n2)cc(OC)c1OC (centres undefined) | 0.95% | -0.55% | 1.19%
63 | N=C(N)NN=CC(=O)Nc1ccc(Br)cc1 | -1.7% | -4.24% | -1.29%
64 | CC(=O)Nc1nc(C(=O)Nc2cccc(-c3ccc4c(cnn4CC4CC4)c3)c2)cs1 | 1.74% | 1.84% | 2.13%
65 | CCOC(=O)c1cc(C(=O)OC)c2ccccn12 | 2.17% | 0.87% | 1.34%
66 | Cc1cc(O)c(-c2ccc(OCc3ccc(Cl)cc3)cc2)c(C)n1 | 0.84% | 0.22% | -0.29%
67 | Cc1ccc(Nc2nccc(NCC(O)c3cccc(C(F)(F)F)c3)n2)cc1 (centres undefined) | 4.66% | 4% | 0.81%
68 | CCN(C)CCCn1c(N(C)C)nc2cc(-n3cnc4cc(-c5ccc(Cl)cc5)sc4c3=O)ccc21 | 8.73% | 10.9% | 3.62%
69 | Cc1cccc2nc(-c3ccc(-c4cccc(CN5CCN(CCO)CC5)c4)cc3)[nH]c12 | 7.34% | 4.65% | 4.22%
70 | Cc1ccc(NC(=O)Nc2ccccc2)cc1-c1ccc(C(=O)Nc2ccncc2)cc1 | 9.17% | 7.89% | 9%
71 | CCN(CC)CCCSc1ccc(-c2ccc(SCCCN(CC)CC)cc2)cc1 | 88.5% | 91.5% | 78.2%
72 | CN1CCCc2ccc(NC(=O)c3cnc(-c4ccccc4)cn3)cc21 | 0.24% | 0.87% | -0.23%
73 | CC[C@H](C)CNC(=O)c1cncc(-c2ccc(CNCC3CNCCCO3)cc2)c1 (some centres undefined) | -1.56% | -2.12% | -0.99%
